Hit rate of the full screen: of about 52,000 compounds, about 4,300 (8.3%) were called active. For the sample, actives were picked, then their nearest neighbours and some compounds at random. Unmarked numbers belong to inactive results. No stated cut-off is given here; in the data, active means survival mostly below about 52% (no sharp cut-off); inactive means mostly above about 56%.

This assay relates to DeltatarO mutant. As to the kind of experiment: growth inhibition of S. aureus wild type versus tarO mutant, primary screen, teichoic acid synthesis inhibitors, RN4220, OD600 (AID 463173). As to conditions: OD600, 18 h, active compounds read low, screened at 18.75 µg/mL (by protocol).
For `COc1ccc(Nc2ncc(C(=O)N3CCN(c4ccc(OC)cc4)CC3)c3ccccc23)cc1`, the survival is 74%.
For `Cc1cccc(NC(=O)C2CCN(S(=O)(=O)c3cccc4nsnc34)CC2)c1` the value was 84%; for `O=C(Nc1ccccc1-c1nc2ccccc2s1)c1ccc(F)cc1`, 81%.
As to `CCOC(=O)c1c(C)n(-c2ccccc2)c2ccc(OC(=O)COc3ccccc3)cc12`, the survival was 70%.
With `CCCCNC(=O)CN1CCN(c2ncc(NC(=O)c3ccc(Cl)cc3)cc2C(=O)O)CC1` the figure was 94%; with `CC(C)CCN(Cc1ccco1)C(=O)c1cc2c(s1)-c1ccccc1OC2`, -4% (active); with `O=C(CCN1N=C(c2ccccc2)CCC1=O)NCCc1ccc(Cl)cc1`, 122%.
For `COc1ccc(Cl)cc1NC(=O)c1cc(S(=O)(=O)NC2CCCCCC2)ccc1F` the value was 71%; for `O=C(CSc1nc2nccnc2c(=O)n1CCc1c[nH]c2ccccc12)Nc1ccc(F)cc1`, 29% (active).
For `Cc1csc2nc(COC(=O)c3ccccc3NC(=O)c3cccc(Br)c3)cc(=O)n12` the value was 87%; for `COC(=O)c1sc(-c2ccccc2)cc1NC(=O)Nc1ccc(F)cc1`, 21% (active); for `O=C(NCCCN1CCN(c2ccccc2F)CC1)C1COc2ccccc2C1` (stereo not drawn), 92%.
As to `COc1ccc(-c2nc3ccccc3o2)cc1NC(=O)c1cccnc1`, the survival was 45% (active).
For `Cc1ccc(Cc2nc3ccccc3nc2SCC(=O)Nc2cccc(C(F)(F)F)c2)cc1` the value was 67%; for `Cc1ccc(NC(=O)Nc2cc3c(cc2N2CCCCC2)n(C)c(=O)n3C)cc1Cl`, 99%.
Take `Cc1oc2ncnc(N3CCCCC3)c2c1C(=O)N1CCN(c2cccc(C(F)(F)F)c2)CC1`: the survival was 66%.
For `CC(=O)c1cccc(NC(=O)c2ccc3nc(Cc4ccccc4)oc3c2)c1` the value was 63%; for `COc1ccccc1-c1noc(-c2ccc(NCc3ccco3)c([N+](=O)[O-])c2)n1`, 97%; for `COc1ccc(N2CCN(C(=O)CN3C(=O)CSc4c3c(C)nn4-c3ccccc3)CC2)cc1`, 79%.
For `Cc1cccc(-n2ccnc2SCC(=O)Nc2nc3ccccc3s2)c1` the value was 93%; for `COc1cc(SC)ccc1C(=O)NCc1ccccc1`, 95%.
With `Cc1cccc(NC(=O)Cn2nc(-c3ccc(Cl)cc3)c3ccccc3c2=O)c1`, the survival was 142%.
For `O=C(CN1C(=O)C2(SCC(=O)N2c2cccc(Cl)c2)c2ccccc21)NCCc1ccccc1` (stereo not drawn) the value was 104%; for `CC1CCCCC1NC(=O)CSc1nncn1N` (stereo not drawn), 84%.
For `Cc1ccc(-n2c(=O)c3ccc(C(=O)NCc4ccco4)cc3n(CC(=O)Nc3ccc(C)c(F)c3)c2=O)cc1` the value was 84%.
Regarding `CCC(=O)Nc1ccc2nc(C3CC3)n(Cc3ccc(Cl)cc3)c(=O)c2c1`, the survival is 111%.
Take `COc1cc(NC(=O)CC2C(=O)N(c3cccc(C)c3)C(=O)N2Cc2ccc(F)cc2)cc(OC)c1` (stereo not drawn): the survival was 94%.
As to `Cc1ccc(CNC(=O)CN2CCCN(Cc3ccc(F)cc3)S2(=O)=O)cc1`, the survival was 67%.
Take `Cn1cc(S(=O)(=O)c2cccc(Cl)c2)c(=O)c2cc(F)c(N3CCN(c4ccccc4)CC3)cc21`: the survival was 6% (active).
For the compound `Cc1ccc(S(=O)(=O)N(CC(=O)NCCSc2ccc(Cl)cc2)c2cccc(Cl)c2)cc1`, the survival was 112%.
With `COc1ccc(OC)c(CNCc2c(C(=O)O)n(Cc3ccccc3)c3cc(OC)ccc23)c1` the figure was 77%.
`CCOC(=O)c1c(C)oc2nc(C)nc(NCC3CCN(Cc4cccc(Cl)c4)CC3)c12`: the survival was 62%.
With `COc1ccc(CNC(=O)c2ccc(-c3nc(CSc4ccccc4)c(C)o3)cc2)cc1OC`, the survival was 78%.
As for `Cc1ccc(-n2c(=O)c3c4c(sc3n(CC(=O)Nc3cccc(Cl)c3)c2=O)CCCCC4)cc1C`, the survival was 105% (active).
For `CCOc1ccc2c(c1)c(=O)c(C(=O)c1ccc(CC)cc1)cn2CC(=O)Nc1ccccc1C` the value was 70%; for `CCC1CCCCN1CCCNC(=O)c1[nH]c2ccccc2c1Sc1ccc(Cl)cc1` (stereo not drawn), -1% (active); for `COc1cccc(CNC(=O)C2(c3cccs3)CCOCC2)c1`, 92%.
For `COc1ccc(OCC(=O)Nc2cc(-c3nc4ccccc4s3)ccc2C)cc1` the value was 45% (active); for `Cc1cc2cc(CCNS(=O)(=O)c3ccc(Br)cc3)c(=O)[nH]c2cc1C`, 48%; for `CCC(=O)Nc1cccc(NC(=O)c2cccs2)c1`, 72%.
For `O=C(Nc1ccccc1)C1CCN(S(=O)(=O)c2ccc3c(c2)CCCN3C(=O)C2CCC2)CC1` the value was 95%; for `COc1ccc(-c2[nH]c(-c3ccc(F)cc3)nc2SCC(=O)Nc2ccc(OC)c(OC)c2)cc1`, 53%.
Regarding `CCOc1ccccc1C(=O)N(Cc1ccco1)Cc1ccco1`, the survival is 73%.
For `Cc1sc(N)nc1-c1cccs1` the value was 96%.
Turning to `CC1CCN(c2cc3c(cc2F)c(=O)c(S(=O)(=O)c2cccc(Cl)c2)cn3Cc2ccccc2)CC1`, the survival is 80%.
With `COc1ccccc1NC(=O)COC(=O)CC(C)(C)CC1=NS(=O)(=O)c2ccccc2N1`, the survival is -1% (active).
With `CCC1(C)CC(=O)c2c(ccc3oc(C(=O)NCc4ccccc4)c(C)c23)O1` (stereo not drawn) the figure was 44% (active); with `CC1CCc2c(sc3nnn(Cc4ccc(F)cc4)c(=O)c23)C1` (stereo not drawn), -1% (active).
For `COc1ccc(CCN2C(=O)c3[nH]nc(-c4ccccc4O)c3C2c2ccc(OC)cc2)cc1` (stereo not drawn), the survival is 29% (active).
As to `COC(=O)c1cc2oc(C)cc2n1CC(=O)Nc1cc(Cl)ccc1OC`, the survival is 77%.
With `CCCCn1cc(S(=O)(=O)c2ccccc2)c(=O)c2cc(F)c(N3CCC(C)CC3)cc21` the figure was 68%; with `COc1cc(NC(=O)Nc2cccc(-c3noc(C)n3)c2)cc(OC)c1OC`, 128%; with `O=C(NCc1ccc2c(c1)CCN2C(=O)c1ccc(F)cc1)c1cc2ccccc2[nH]1`, 97%.
Consider `CCc1ccccc1NS(=O)(=O)c1ccc2[nH]cc(C(=O)NC3CCCC3)c(=O)c2c1`, for which the survival was 33% (active).
With `Cc1cccc(OCC(=O)Nc2ccccc2OCc2cc(=O)n3cc(C)ccc3n2)c1` the figure was 94%; with `CCc1ccc(-n2nc3ccc(NC(=O)c4cc5ccccc5o4)cc3n2)cc1`, 65%.
For `CCN1c2ccccc2-c2nc(SCC(=O)Nc3cccc(C)c3C)ncc2S1(=O)=O` the value was 101%; for `Cc1cc(C)cc(NC(=O)C(=O)NCCc2sc(-c3cccc(F)c3)nc2C)c1`, 80%.
As to `Cc1cc(C)n(-c2nc3ccccc3nc2Nc2cccc(C(F)(F)F)c2)n1`, the survival is 75%.
Consider `O=C(NCc1cccc(Cl)c1)c1cc2c(s1)-c1ccccc1OC2`, for which the survival is 50%.
For `Cc1cccc(C)c1NC(=O)C(=O)NCC(c1ccc2c(c1)OCO2)N1CCN(C)CC1` (stereo not drawn) the value was 88%; for `COC(=O)c1c(NC(=O)c2nc(SCc3ccccc3C)ncc2Cl)sc2c1CCCC2`, 111%; for `CCOC(=O)c1c(C)[nH]c(C)c1S(=O)(=O)N1CCC(C(=O)NCc2ccc(C)cc2)CC1`, 72%.
For `COc1ccc(C2=C(Nc3ccc(C)cc3C)c3ccccc3C2=O)cc1` the value was 71%; for `CCOc1ccccc1CNC(=O)c1ccc2c(c1)nc1n2CCCCC1`, 87%; for `COC(=O)c1cc2oc(C)cc2n1Cc1ccccc1Cl`, -8% (active).
With `CCC(=O)N1CCc2cc(S(=O)(=O)NC(Cc3ccccc3)C(=O)O)ccc21` (stereo not drawn) the figure was 25% (active); with `O=C(C1CC1)N1CCN(c2nc3ccc(F)cc3s2)CC1`, 117%; with `Cc1nc2c3ccccc3nc(NNC(=O)CCC(=O)N3CCN(c4cccc(C(F)(F)F)c4)CC3)n2n1`, 57%.
Take `CCc1sc(Nc2cccc(Cl)c2)nc1-c1cc2cccc(OC)c2oc1=O`: the survival is 90%.
With `CCN(CC)C(=O)Cn1c(C)c(C#N)c2ccccc21`, the survival is 96%.
As for `O=C(Nc1nnc(S(=O)(=O)N2CCCC2)s1)c1ccccc1Br`, the survival was 36% (active).
For `CCOC(=O)c1c(C)oc2ccc(OCC(N)=O)cc12`, the survival was 100%.
On to `CC(=O)N1CCCC1c1nc2ccccc2n1Cc1cccc(C)c1` (stereo not drawn), for which the survival was 72%.
`Cc1nn(C(=O)c2ccc(Cl)cc2)c(C)c1S(=O)(=O)N1CCOCC1`: the survival is 91%.
Regarding `CCn1c2ccccc2c2cc(CN3CCN(Cc4ccc(Br)cc4)CC3)ccc21`, the survival is -1% (active).
With `Cc1c(/C=C(\C#N)C(=O)Nc2cccc(Cl)c2)c2ccccc2n1Cc1ccccc1Cl` the figure was 123%; with `CCN(CC)CCCNc1cc(-c2ccccc2)nc(C)n1`, 65%.
With `CCCN(CCC)CCNC(=O)c1cc(-c2ccc(Br)s2)nc2ccccc12` the figure was 68%; with `Cc1ccc(CNC(=O)CN2C(=O)CCn3nc(-c4ccccc4)cc32)cc1`, 72%.
With `CNC(=O)c1cnc2sc(N3CCC(C)CC3)nn2c1=O` the figure was 78%; with `COc1ccccc1CNC(=O)c1ccc(CSc2nc3ccncc3n2Cc2ccccc2C)cc1`, 74%.
For `COc1cc(C2CC(=O)Nc3ccc4ccccc4c32)ccc1OC(=O)C(C)C` (stereo not drawn), the survival is 67%.
With `COc1ccc(-n2ccn(Cc3ccccc3Cl)c(=O)c2=O)cc1OC` the figure was 61%; with `CCOC(=O)c1ccc(NC(=O)C2CCN(S(=O)(=O)Cc3ccccc3)CC2)cc1`, 66%.
With `CCCCSc1ncnc2c1sc1nc(N3CCOCC3)c3c(c12)CCCC3` the figure was 77%.
With `CCOc1ccccc1CNC(=O)Cn1nc(C)c2nn(-c3ccc(Cl)cc3)c(C)c2c1=O`, the survival was 101%.
On to `CCOc1ccccc1C(=O)Oc1c(Sc2ccccc2)c(C)nn1C(C)(C)C`, for which the survival was 91%.
For `CCSc1ncc(Cl)c(C(=O)Nc2c(C(=O)Nc3cccc(C)c3)oc3ccccc23)n1` the value was 109%; for `CCn1c(CN2CCCCC2)nc2cc(NC(=O)c3cc(OC)c(OC)c(OC)c3)ccc21`, 87%.
As for `COc1cc(-c2noc(CCC(=O)Nc3cc(C)ccc3C)n2)cc(OC)c1OC`, the survival was 81%.
For `Cc1ccc(NC(=O)C2CCCN2S(=O)(=O)c2ccc3c(c2)n(C)c(=O)c(=O)n3C)cc1C` (stereo not drawn) the value was 115%; for `CCn1c(SCc2ccccc2)nnc1-c1cccnc1`, 75%.
